PubChem BioAssay (EPA / NIEHS)
Several values for one entry are separate records, joined by “and”; a condition that tells them apart may be missing. Equal entries are not always repeated. Inconclusive results are not listed. More than one record can exist for a structure, and the calls need not agree. Activity calls are given as the source filed them. Rule for the calls: active = hit-call score of the fitted dose curve at least 0.9, where 1 is the maximum; inconclusive = response in the unintended direction; inactive = score below 0.9.

Columns and labels:
[1] = test system: turtle Estrogen Receptor (ERa), gene 101933533; test: ATG_trERa_XSP2: Attagene TRANS-FACTORIAL Multi-Species (XSP2) HepG2 Assay for turtle Estrogen Receptor (ERa) (AID 2283812);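 note: actives raise reporter signal above DMSO so AC50 reflects agonist activity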
Method in brief: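 Readout is reporter mRNA quantified by RT-PCR with capillary electrophoresis after 24 h compound exposure, increase relative to DMSO. Uses transiently transfected human HepG2 liver cells carrying a chimeric turtle ERa-Gal4 receptor driving GAL4-UAS reporters.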

[2] = biological target: Estrogen receptor beta (Homo sapiens) (UniProt Q92731); test: ATG_hERb_XSP2: Attagene TRANS-FACTORIAL Multi-Species (XSP2) HepG2 Assay for human Estrogen Receptor (ERb) (AID 2283813);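 note: actives raise reporter mRNA above DMSO so AC50 reflects agonist induction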
Method in brief: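 Transient TRANS reporter system in HepG2: after 24 h of chemical, RNA is reverse-transcribed, reporter cDNA amplified, FAM-labelled and sized by capillary electrophoresis. Induction of the human ERb-Gal4 reporter is measured relative to DMSO.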

[3] = test system: turtle Androgen Receptor (AR), gene 101947425; test: ATG_trAR_XSP2: Attagene TRANS-FACTORIAL Multi-Species (XSP2) HepG2 Assay for turtle Androgen Receptor (AR) (AID 2283815);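 for AC50: reporter mRNA from a Gal4 chimera of turtle AR measured by RT-PCR; potency for gain of reporter signal meaning activation above DMSO baseline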
Method in brief: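 Reporter transcripts were quantified via RT-PCR and capillary electrophoresis and fitted upward against DMSO. Transiently transfected human HepG2 cells carrying NR-Gal4 chimeras were exposed 24 h, with 3 nM 6-alpha-fluorotestosterone plus 1.5 nM norgestrel added.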

[4] = biological target: zebrafish Estrogen Receptor (ER1), esr1 (gene 259252) (UniProt P57717); test: ATG_zfER1_XSP2: Attagene TRANS-FACTORIAL Multi-Species (XSP2) HepG2 Assay for zebrafish Estrogen Receptor (ER1) (AID 2283816)
Method in brief: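 After 24 h compound exposure, RNA from transfected HepG2 cells was reverse-transcribed and reporter transcripts resolved by capillary electrophoresis. The TRANS format reads exogenous zebrafish ER1-Gal4 chimera activity on GAL4-UAS elements; gain of signal against DMSO.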

[5] = biological target: chicken Estrogen Receptor (ERa), ESR1 (gene 396099) (UniProt P06212); test: ATG_chERa_XSP2: Attagene TRANS-FACTORIAL Multi-Species (XSP2) HepG2 Assay for chicken Estrogen Receptor (ERa) (AID 2283817);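 note: actives raise reporter signal above DMSO so AC50 reflects ER activation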
Method in brief: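 Readout: fluorescent reporter-transcript fragments resolved by capillary electrophoresis after RT-PCR and HpaI cut. Chicken ERa-Gal4 fusion in transiently transfected HepG2, dosed for 24 h; activity taken as increase over DMSO baseline.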

[6] = test system: zebrafish Estrogen Receptor (ER2a), gene 317734; test: ATG_zfER2a_XSP2: Attagene TRANS-FACTORIAL Multi-Species (XSP2) HepG2 Assay for zebrafish Estrogen Receptor (ER2a) (AID 2283818);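 note: hits raise reporter mRNA so AC50 reflects activation of zebrafish ER2a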
Method in brief: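 Multiplexed trans-reporter readout: RT-PCR then capillary electrophoresis of reporter transcripts after 24 h compound treatment. Human HepG2 carries transfected zebrafish ER2a-Gal4 chimera; 3 nM 6-alpha-fluorotestosterone plus 1.5 nM norgestrel present. Induction scored against DMSO.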

[7] = test system: chicken Androgen Receptor (AR), gene 422165; test: ATG_chAR_XSP2: Attagene TRANS-FACTORIAL Multi-Species (XSP2) HepG2 Assay for chicken Androgen Receptor (AR) (AID 2283819);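 note: hits raise reporter mRNA above DMSO so potency is for activation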
Method in brief: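 Readout is reporter mRNA induction via RT-PCR/capillary electrophoresis after 24 h chemical exposure, positive direction relative to DMSO. Transiently transfected HepG2 express chimeric chicken AR–GAL4; AR stimulated by 3 nM 6-alpha-fluorotestosterone and 1.5 nM norgestrel.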

[8] = biological target: human Androgen Receptor (AR), AR (gene 367) (UniProt P10275); test: ATG_hAR_XSP2: Attagene TRANS-FACTORIAL Multi-Species (XSP2) HepG2 Assay for human Androgen Receptor (AR) (AID 2283820)
Method in brief: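 Reporter transcripts were measured by RT-PCR and capillary electrophoresis 24 h post-dosing, with gain of signal fitted against DMSO. Transiently transfected HepG2 cells expressed chimeric NR-Gal4 on GAL4-UAS reporters, with AR stimulated by 3 nM 6-alpha-fluorotestosterone and 1.5 nM norgestrel.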

[9] = test system: frog Estrogen Receptor (ER), gene 398734; test: ATG_frER1_XSP2: Attagene TRANS-FACTORIAL Multi-Species (XSP2) HepG2 Assay for frog Estrogen Receptor (ER) (AID 2283821);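 note: hits raise reporter mRNA above DMSO baseline so potency means agonist or activator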
Method in brief: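 Reporter mRNA induction, detected as fluorescence after RT-PCR and capillary electrophoresis, is the endpoint; activity is fitted upward against DMSO. Cells are human liver HepG2 carrying transfected NR-Gal4 chimeras with GAL4-UAS-driven reporters, harvested 24 h post-dosing.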

[10] = test system: zebrafish Estrogen Receptor (ER2b), gene 317733; test: ATG_zfER2b_XSP2: Attagene TRANS-FACTORIAL Multi-Species (XSP2) HepG2 Assay for zebrafish Estrogen Receptor (ER2b) (AID 2283823);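 note: fitted upward as reporter gain over DMSO so potency reflects activation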
Method in brief: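 Cells used were HepG2, transiently transfected with chimeric nuclear receptor-Gal4 reporter units. After 24 h of chemical treatment, reporter transcripts were amplified by RT-PCR, labelled and sized by capillary electrophoresis, with induction analysed relative to DMSO.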

[11] = test system: frog Androgen Receptor (AR), gene 399456; test: ATG_frAR_XSP2: Attagene TRANS-FACTORIAL Multi-Species (XSP2) HepG2 Assay for frog Androgen Receptor (AR) (AID 2283824);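 note: reporter mRNA from GAL4-UAS units driven by Xenopus AR-Gal4 chimera; actives raise reporter signal above DMSO so AC50 reflects agonist-like induction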
Method in brief: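 Reporter transcript induction, read by RT-PCR with fluorescent capillary electrophoresis, in human liver HepG2 cells carrying an exogenous Xenopus AR-Gal4 fusion and GAL4-driven reporters; chemical exposure 24 hours, activity scored upward against DMSO controls.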

[12] = test system: frog Estrogen Receptor (ER2), gene 100174814; test: ATG_frER2_XSP2: Attagene TRANS-FACTORIAL Multi-Species (XSP2) HepG2 Assay for frog Estrogen Receptor (ER2) (AID 2283828)
Method in brief: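 Cells were transfected with reporter constructs under GAL4-UAS control, dosed with chemicals for 24 h, then lysed for RNA; the frog ER2-driven reporter mRNA was quantified by capillary electrophoresis of labeled PCR fragments, with activity fitted upward from DMSO.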

[13] = biological target: mouse Peroxisome Proliferator-activated Receptor gamma (PPARg), Pparg (gene 19016) (UniProt P37238); test: ATG_mPPARg_XSP2: Attagene TRANS-FACTORIAL Multi-Species (XSP2) HepG2 Assay for mouse Peroxisome Proliferator-activated Receptor gamma (PPARg) (AID 2283830);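 note: hits are gains in reporter mRNA above DMSO so AC50 marks activation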
Method in brief: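 Multiplexed TRANS reporter readout: after 24 h chemical exposure of transfected HepG2 cells (with 3 nM 6-alpha-fluorotestosterone, 1.5 nM norgestrel present), RNA reverse-transcribed, amplified, 6-FAM-labelled and resolved by capillary electrophoresis; mouse PPARg-Gal4 induction scored against DMSO.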

[14] = biological target: Nuclear receptor subfamily 1 group I member 2 (Mus musculus) (UniProt O54915); test: ATG_mPXR_XSP2: Attagene TRANS-FACTORIAL Multi-Species (XSP1) HepG2 Assay for mouse Pregnane X Receptor (PXR) (AID 2283831)
Method in brief: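 Reporter transcripts were quantified by RT-PCR, FAM primer extension, HpaI digestion and capillary electrophoresis after 24 h of chemical exposure in transiently transfected HepG2 cells carrying chimeric receptor-GAL4 constructs; DMSO served as baseline.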

[15] = biological target: zebrafish Thyroid Hormone Receptor alpha (TRa), thraa (gene 30670) (UniProt Q98867); test: ATG_zfTRa_XSP2: Attagene TRANS-FACTORIAL Multi-Species (XSP1) HepG2 Assay for zebrafish Thyroid Hormone Receptor alpha (TRa) (AID 2283832);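 note: actives raise zebrafish TRa-Gal4 reporter transcript above DMSO baseline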
Method in brief: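 Chimeric zebrafish TRa-Gal4 activity read in transfected human HepG2 as GAL4-UAS reporter transcripts, 24 h post-dose, via RT-PCR with labeled primer extension and capillary electrophoresis. Medium also carries 3 nM 6-alpha-fluorotestosterone and 1.5 nM norgestrel; DMSO baseline.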

[16] = test system: zebrafish Peroxisome Proliferator-activated Receptor gamma (PPARg), gene 557037; test: ATG_zfPPARg_XSP2: Attagene TRANS-FACTORIAL Multi-Species (XSP2) HepG2 Assay for zebrafish Peroxisome Proliferator-activated Receptor gamma (PPARg) (AID 2283833);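 note: actives increase reporter signal over DMSO so AC50 reflects activation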
Method in brief: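 Multi-species TRANS format in HepG2, 24 h dosing; medium also contained 3 nM 6-alpha-fluorotestosterone and 1.5 nM norgestrel to stimulate androgen receptor. Zebrafish PPARg-GAL4 induced reporter mRNA was measured by RT-PCR/capillary electrophoresis.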

[17] = biological target: GAL4 Transcription Factor (Internal Marker), GAL4 (gene 855828) (UniProt P04386); test: ATG_GAL4_XSP2: Attagene TRANS-FACTORIAL Multi-Species (XSP2) HepG2 Assay for GAL4 Transcription Factor (Internal Marker) (AID 2283814);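 note: GAL4 reporter mRNA background control in MRTU transfected cells not a receptor target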
Method in brief: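 Background-control readout: gain-of-signal fitted against DMSO. After 24 h exposure of transfected HepG2 (MRTU, GAL4-UAS reporters; 3 nM 6-alpha-fluorotestosterone, 1.5 nM norgestrel present), transcripts quantified by RT-PCR and capillary electrophoresis fluorescence.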

[18] = ATG_M_19_XSP2: Attagene TRANS-FACTORIAL Multi-Species (XSP2) HepG2 Assay for M32 Transcription Factor (Internal Marker) (AID 2283822)
Method in brief: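 Internal background marker in a multi-species nuclear receptor TRANS panel: transfected HepG2 cells exposed 24 h, with 3 nM 6-alpha-fluorotestosterone and 1.5 nM norgestrel present. Readout is RT-PCR of reporter transcripts resolved by capillary electrophoresis, gain-of-signal versus DMSO.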

[19] = test system: zebrafish Androgen Receptor (AR), gene 100005148; test: ATG_zfAR_XSP2: Attagene TRANS-FACTORIAL Multi-Species (XSP2) HepG2 Assay for zebrafish Androgen Receptor (AR) (AID 2283825);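 note: hits raise reporter mRNA above DMSO so AC50 reflects agonist-type gain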
Method in brief: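 After 24 h compound exposure in medium with 3 nM 6-alpha-fluorotestosterone plus 1.5 nM norgestrel, HepG2 cells carrying zebrafish AR–GAL4 reporter constructs were assessed for reporter mRNA gain by RT-PCR and capillary electrophoresis.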

[20] = biological target: Peroxisome proliferator-activated receptor gamma (Homo sapiens) (UniProt P37231); test: ATG_hPPARg_XSP2: Attagene TRANS-FACTORIAL Multi-Species (XSP2) HepG2 Assay for human Peroxisome Proliferator-activated Receptor gamma (PPARg) (AID 2283829);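 note: actives raise reporter mRNA above DMSO so AC50 reflects PPARg activation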
Method in brief: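 After transfecting HepG2 with GAL4-UAS reporter constructs, cells are dosed for 24 h; total RNA is reverse-transcribed, PCR-amplified, FAM-labeled, HpaI-digested and resolved by capillary electrophoresis. Activity is measured as mRNA induction relative to DMSO.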

zebrafish Thyroid Hormone Receptor alpha (TRa), thraa (gene 30670), sequence (Q98867 whole entry, looked up, the tested form may be a part): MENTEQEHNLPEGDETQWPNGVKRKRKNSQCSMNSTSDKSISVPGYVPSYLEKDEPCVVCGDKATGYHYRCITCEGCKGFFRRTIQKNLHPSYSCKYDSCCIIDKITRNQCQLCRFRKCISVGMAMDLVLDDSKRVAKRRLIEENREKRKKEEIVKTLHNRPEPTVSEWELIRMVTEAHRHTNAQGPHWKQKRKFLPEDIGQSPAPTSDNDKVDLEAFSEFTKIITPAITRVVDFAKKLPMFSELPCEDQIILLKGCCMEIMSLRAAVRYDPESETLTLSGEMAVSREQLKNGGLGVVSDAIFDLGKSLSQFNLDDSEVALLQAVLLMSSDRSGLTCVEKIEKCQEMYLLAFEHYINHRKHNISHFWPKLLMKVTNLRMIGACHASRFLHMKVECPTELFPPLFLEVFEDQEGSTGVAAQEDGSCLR
zebrafish Estrogen Receptor (ER1), esr1 (gene 259252), sequence (P57717 whole entry, looked up, the tested form may be a part): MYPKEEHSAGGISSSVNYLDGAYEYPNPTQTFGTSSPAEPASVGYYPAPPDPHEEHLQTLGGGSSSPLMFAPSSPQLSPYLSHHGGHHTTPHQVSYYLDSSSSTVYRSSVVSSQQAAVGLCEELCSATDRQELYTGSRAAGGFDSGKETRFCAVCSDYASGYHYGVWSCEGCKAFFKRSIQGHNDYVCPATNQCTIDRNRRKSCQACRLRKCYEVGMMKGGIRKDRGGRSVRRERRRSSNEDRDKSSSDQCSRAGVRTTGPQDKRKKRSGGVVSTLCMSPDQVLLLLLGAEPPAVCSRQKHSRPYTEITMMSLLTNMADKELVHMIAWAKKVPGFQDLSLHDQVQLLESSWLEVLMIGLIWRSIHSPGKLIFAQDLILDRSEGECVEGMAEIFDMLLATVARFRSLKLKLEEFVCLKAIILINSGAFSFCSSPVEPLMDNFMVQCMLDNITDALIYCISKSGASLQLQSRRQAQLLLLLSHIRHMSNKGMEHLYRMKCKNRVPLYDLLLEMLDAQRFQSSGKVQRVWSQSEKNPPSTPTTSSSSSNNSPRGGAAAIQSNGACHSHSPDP
Nuclear receptor subfamily 1 group I member 2 (Mus musculus), sequence (O54915 whole entry, looked up, the tested form may be a part): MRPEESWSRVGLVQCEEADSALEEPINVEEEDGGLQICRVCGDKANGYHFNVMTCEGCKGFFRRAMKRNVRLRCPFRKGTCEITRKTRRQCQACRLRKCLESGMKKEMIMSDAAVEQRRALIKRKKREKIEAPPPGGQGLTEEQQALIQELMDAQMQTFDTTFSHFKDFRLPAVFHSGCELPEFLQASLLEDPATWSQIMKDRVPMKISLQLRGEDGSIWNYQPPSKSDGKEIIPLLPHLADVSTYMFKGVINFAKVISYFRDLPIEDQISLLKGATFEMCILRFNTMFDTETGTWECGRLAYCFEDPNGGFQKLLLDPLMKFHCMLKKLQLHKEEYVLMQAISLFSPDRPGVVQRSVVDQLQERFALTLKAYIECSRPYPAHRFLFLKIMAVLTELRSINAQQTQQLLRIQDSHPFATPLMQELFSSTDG
GAL4 Transcription Factor (Internal Marker), GAL4 (gene 855828), sequence (P04386 whole entry, looked up, the tested form may be a part): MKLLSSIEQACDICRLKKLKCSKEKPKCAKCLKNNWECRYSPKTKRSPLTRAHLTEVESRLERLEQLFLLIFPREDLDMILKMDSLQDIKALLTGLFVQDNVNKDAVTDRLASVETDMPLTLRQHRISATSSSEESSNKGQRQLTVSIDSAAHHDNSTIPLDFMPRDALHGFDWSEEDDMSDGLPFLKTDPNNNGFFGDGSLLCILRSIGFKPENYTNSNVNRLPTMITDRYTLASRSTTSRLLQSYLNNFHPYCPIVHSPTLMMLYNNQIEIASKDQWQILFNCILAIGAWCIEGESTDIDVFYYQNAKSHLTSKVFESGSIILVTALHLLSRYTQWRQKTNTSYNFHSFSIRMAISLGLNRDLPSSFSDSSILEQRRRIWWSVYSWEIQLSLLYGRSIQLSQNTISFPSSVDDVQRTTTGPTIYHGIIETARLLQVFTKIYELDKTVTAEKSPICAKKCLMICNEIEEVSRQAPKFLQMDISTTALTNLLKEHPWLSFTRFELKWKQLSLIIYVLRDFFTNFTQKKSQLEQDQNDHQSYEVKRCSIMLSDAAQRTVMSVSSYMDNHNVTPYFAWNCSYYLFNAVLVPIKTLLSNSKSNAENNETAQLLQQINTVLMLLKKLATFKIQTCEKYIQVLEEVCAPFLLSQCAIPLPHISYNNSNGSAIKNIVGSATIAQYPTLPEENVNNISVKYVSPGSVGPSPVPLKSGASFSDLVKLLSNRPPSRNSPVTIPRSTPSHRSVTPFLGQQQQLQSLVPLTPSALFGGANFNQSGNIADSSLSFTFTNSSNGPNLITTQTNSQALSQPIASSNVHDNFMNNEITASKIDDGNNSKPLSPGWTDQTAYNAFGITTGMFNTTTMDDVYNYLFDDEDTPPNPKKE
mouse Peroxisome Proliferator-activated Receptor gamma (PPARg), Pparg (gene 19016), sequence (P37238 whole entry, looked up, the tested form may be a part): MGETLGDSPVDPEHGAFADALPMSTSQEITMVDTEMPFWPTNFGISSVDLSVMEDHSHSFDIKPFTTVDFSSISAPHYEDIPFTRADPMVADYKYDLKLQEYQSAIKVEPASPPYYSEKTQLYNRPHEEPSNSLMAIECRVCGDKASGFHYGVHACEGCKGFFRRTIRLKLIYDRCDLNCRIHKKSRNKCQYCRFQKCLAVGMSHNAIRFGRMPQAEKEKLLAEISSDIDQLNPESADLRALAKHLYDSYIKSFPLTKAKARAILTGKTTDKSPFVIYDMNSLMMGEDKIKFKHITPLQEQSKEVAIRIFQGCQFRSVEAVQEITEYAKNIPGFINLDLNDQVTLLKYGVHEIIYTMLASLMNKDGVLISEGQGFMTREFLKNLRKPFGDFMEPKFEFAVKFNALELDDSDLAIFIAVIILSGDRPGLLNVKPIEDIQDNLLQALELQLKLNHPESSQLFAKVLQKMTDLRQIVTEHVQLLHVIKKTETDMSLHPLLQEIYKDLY
chicken Estrogen Receptor (ERa), ESR1 (gene 396099), sequence (P06212 whole entry, looked up, the tested form may be a part): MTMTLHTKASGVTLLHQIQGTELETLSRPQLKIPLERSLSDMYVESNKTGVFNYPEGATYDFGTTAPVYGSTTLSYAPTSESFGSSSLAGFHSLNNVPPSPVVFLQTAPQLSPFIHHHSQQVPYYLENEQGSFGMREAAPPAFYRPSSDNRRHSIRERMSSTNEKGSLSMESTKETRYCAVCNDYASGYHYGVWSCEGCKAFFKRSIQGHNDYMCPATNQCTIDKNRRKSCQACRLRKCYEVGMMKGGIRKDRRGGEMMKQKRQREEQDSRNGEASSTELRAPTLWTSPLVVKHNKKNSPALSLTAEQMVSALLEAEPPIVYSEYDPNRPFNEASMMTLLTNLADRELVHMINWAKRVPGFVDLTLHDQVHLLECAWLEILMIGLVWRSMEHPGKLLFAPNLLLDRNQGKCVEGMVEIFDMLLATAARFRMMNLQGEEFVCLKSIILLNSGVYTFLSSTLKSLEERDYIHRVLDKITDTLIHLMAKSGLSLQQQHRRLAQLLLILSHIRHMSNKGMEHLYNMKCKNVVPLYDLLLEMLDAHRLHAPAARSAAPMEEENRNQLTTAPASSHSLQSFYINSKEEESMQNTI
Peroxisome proliferator-activated receptor gamma (Homo sapiens), sequence (P37231 whole entry, looked up, the tested form may be a part): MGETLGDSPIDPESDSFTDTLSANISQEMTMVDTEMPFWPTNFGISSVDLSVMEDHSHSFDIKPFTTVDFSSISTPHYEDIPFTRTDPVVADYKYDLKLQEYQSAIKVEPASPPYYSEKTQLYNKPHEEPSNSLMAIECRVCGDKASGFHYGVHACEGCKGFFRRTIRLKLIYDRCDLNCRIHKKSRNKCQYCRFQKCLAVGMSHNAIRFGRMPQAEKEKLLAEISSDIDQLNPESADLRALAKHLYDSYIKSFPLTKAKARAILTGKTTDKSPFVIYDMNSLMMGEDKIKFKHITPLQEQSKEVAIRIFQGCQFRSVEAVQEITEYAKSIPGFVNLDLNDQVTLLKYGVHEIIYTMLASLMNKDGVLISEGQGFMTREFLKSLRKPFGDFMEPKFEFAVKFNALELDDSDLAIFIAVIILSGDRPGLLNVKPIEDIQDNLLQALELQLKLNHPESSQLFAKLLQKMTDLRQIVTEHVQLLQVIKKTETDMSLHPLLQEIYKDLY
Estrogen receptor beta (Homo sapiens), sequence (Q92731 whole entry, looked up, the tested form may be a part): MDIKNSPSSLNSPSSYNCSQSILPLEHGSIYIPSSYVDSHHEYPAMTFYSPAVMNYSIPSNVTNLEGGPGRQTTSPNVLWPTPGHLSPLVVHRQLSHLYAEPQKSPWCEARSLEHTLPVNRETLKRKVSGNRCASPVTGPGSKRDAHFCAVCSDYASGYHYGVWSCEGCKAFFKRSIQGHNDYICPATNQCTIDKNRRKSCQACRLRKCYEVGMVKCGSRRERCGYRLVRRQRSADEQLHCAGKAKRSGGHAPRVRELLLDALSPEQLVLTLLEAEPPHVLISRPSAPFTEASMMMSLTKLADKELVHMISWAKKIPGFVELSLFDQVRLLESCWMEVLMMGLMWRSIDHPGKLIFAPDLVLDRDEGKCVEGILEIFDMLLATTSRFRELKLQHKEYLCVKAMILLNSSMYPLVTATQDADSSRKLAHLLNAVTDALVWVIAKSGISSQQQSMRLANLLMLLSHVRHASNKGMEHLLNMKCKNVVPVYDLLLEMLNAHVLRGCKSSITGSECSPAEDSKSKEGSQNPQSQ

In the case of `O=c1cc(-c2ccccc2)oc2cc(O)cc(O)c12`, the AC50 [1] is reported as 9.68 µM (active) and 2.6 µM (active), the AC50 [2] is reported as 42.2 µM (active) and 2.03 µM (active) and the AC50 [3] is reported as 1.41 µM (active). For the same compound, the AC50 [4] was 6.38 µM (active), the outcome [4] was “inactive” and the AC50 [5] was 7.18 µM (active) and 2.51 µM (active). For the same compound, the AC50 [6] was 6.82 µM (active) and 2.26 µM (active), the AC50 [7] was 1.51 µM (active) and the outcome [7] was “inactive”. The AC50 [8] was 23.8 µM (active), the outcome [8] was “inactive” and the outcome [9] was “inactive”. For the same compound, the AC50 [10] was 14.2 µM (active) and 5.28 µM (active), the AC50 [11] was 1.19 µM (active) and the outcome [11] was “inactive”. The AC50 [12] was 4.67 µM (active) and 2.26 µM (active), the AC50 [13] was 7.92 µM (active) and 1.57 µM (active) and the AC50 [14] was 12.3 µM (active) and 25.9 µM (active). For the same compound, the outcome [15] was “inactive” and the outcome [16] was “inactive”.

With `CN(CCOc1ccc(CC2SC(=O)NC2=O)cc1)c1ccccn1` (stereo not drawn) the outcome [9] was “inactive”, the outcome [12] was “inactive” and the outcome [16] was “inactive”.

In the case of `O=C(Oc1ccccc1)c1ccc(O)cc1`, the AC50 [1] is reported as 30.6 µM (active), the outcome [1] is reported as “inactive” and the AC50 [2] is reported as 6.15 µM (active). For the same compound, the outcome [2] was “inactive”, the outcome [17] was “inactive” and the outcome [3] was “inactive”. For the same compound, the AC50 [4] was 58.3 µM (active), the outcome [4] was “inactive” and the AC50 [5] was 27.8 µM (active). The outcome [5] was “inactive”, the AC50 [6] was 63.9 µM (active) and 27.7 µM (active) and the outcome [7] was “inactive”. For the same compound, the AC50 [9] was 27.2 µM (active), the outcome [9] was “inactive” and the outcome [18] was “inactive”. The AC50 [10] was 51.2 µM (active) and 4.93 µM (active), the outcome [11] was “inactive” and the outcome [19] was “inactive”. The AC50 [12] was 72.4 µM (active) and 4.8 µM (active), the AC50 [20] was 100 µM (active) and the outcome [20] was “inactive”. The AC50 [13] was 68.1 µM (active), the outcome [13] was “inactive” and the AC50 [14] was 33.2 µM (active). For the same compound, the outcome [15] was “inactive” and the outcome [16] was “inactive”.

In the case of `CCCCCCCCCCCCN`, the AC50 [1] is reported as 44.3 µM (active), the outcome [17] is reported as “inactive” and the outcome [3] is reported as “inactive”. The outcome [4] was “inactive”, the AC50 [5] was 48.3 µM (active) and the AC50 [6] was 46.7 µM (active). The outcome [6] was “inactive”, the outcome [7] was “inactive” and the outcome [9] was “inactive”. For the same compound, the outcome [18] was “inactive”, the outcome [10] was “inactive” and the outcome [11] was “inactive”. For the same compound, the AC50 [12] was 55.1 µM (active), the AC50 [20] was 30 µM (active) and 11.9 µM (active) and the AC50 [13] was 46.2 µM (active) and 37.7 µM (active). For the same compound, the outcome [14] was “inactive” and the outcome [16] was “inactive”.

With `CN(C)C(=N)N=C(N)N` the outcome [17] was “inactive”, the outcome [3] was “inactive” and the outcome [6] was “inactive”. For the same compound, the outcome [7] was “inactive”, the outcome [18] was “inactive” and the outcome [10] was “inactive”. For the same compound, the outcome [19] was “inactive”, the outcome [12] was “inactive” and the outcome [20] was “inactive”. The outcome [13] was “inactive”, the outcome [15] was “inactive” and the outcome [16] was “inactive”.
